Experimental data as given in the supplement of paper PMC5662767.
Where a name gives a salt, the structure may show the parent alone.

Test system: Drosophila S2 cl14 SmoIP sensor cells
Experiment: normalized SmoIP GFP fluorescence (untreated unstimulated = 0%, untreated Hh-stimulated = 100%); higher = more Smo activation sensor fluorescence
Conditions: compound concentration: 2 uM, 24 h
[1] = stimulation: Hh conditioned medium (+Hh)
[2] = stimulation: mock conditioned medium (-Hh)
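Also: flow cytometry read-out as median GFP intensity of gated cells, compounds added 30 min before Hh-conditioned or mock medium, mock-treated cells serving as unstimulated baseline.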

COc1ccc([C@@H]2CC(=O)c3c(O)cc(O)cc3O2)cc1O [Hesperetin]
normalized SmoIP GFP fluorescence [1]: 111% | normalized SmoIP GFP fluorescence [2]: -18.9%

CN1CCC[C@@H]1Cc1c[nH]c2ccc(CCS(=O)(=O)c3ccccc3)cc12 [eletriptan-hydrobromide]
normalized SmoIP GFP fluorescence [1]: 106% | normalized SmoIP GFP fluorescence [2]: -2.71%

CC[C@H](C)C(=O)O[C@@H]1C[C@@H](C)C=C2C=C[C@H](C)[C@@H](CC[C@@H]3C[C@@H](O)CC(=O)O3)[C@H]21 [lovastatin-mevacor]
normalized SmoIP GFP fluorescence [1]: 123% | normalized SmoIP GFP fluorescence [2]: -14.7%

CC(C)NCC(O)c1ccc(O)c(O)c1 (stereo not given) [Isoprenaline-hydrochloride]
normalized SmoIP GFP fluorescence [1]: 141% | normalized SmoIP GFP fluorescence [2]: -14.1%

O=C(Nc1c(Cl)cncc1Cl)c1ccc(OC(F)F)c(OCC2CC2)c1 [Roflumilast(Daxas)]
normalized SmoIP GFP fluorescence [1]: 134% | normalized SmoIP GFP fluorescence [2]: -8.23%

Cc1cc(Nc2cc(CN3CCOCC3)c3nc(C)c(Cc4ccc(Cl)cc4F)n3n2)n[nH]1
normalized SmoIP GFP fluorescence [1]: 109% | normalized SmoIP GFP fluorescence [2]: -5.53%

C[C@@]1(C(=O)Nc2ccc(F)nc2)CCCN1c1nc(Nc2cc(C3CC3)n[nH]2)c2cccn2n1
normalized SmoIP GFP fluorescence [1]: 230% | normalized SmoIP GFP fluorescence [2]: 60.9%

COC(=O)C1=C(C)NC(C)=C(C(=O)OCCN2CCN(C(c3ccccc3)c3ccccc3)CC2)C1c1cccc([N+](=O)[O-])c1 (stereo not given) [Manidipine(Manyper)]
normalized SmoIP GFP fluorescence [1]: 118% | normalized SmoIP GFP fluorescence [2]: 3.85%

CCn1c2ccccc2c2cc(Nc3ccnc(NCCCN4CCOCC4)n3)ccc21 [ehop-016]
normalized SmoIP GFP fluorescence [1]: 100% | normalized SmoIP GFP fluorescence [2]: -3.62%

Cc1cc(C)c(Nc2ccnc(Nc3ccc(C#N)cc3)n2)c(C)c1 [dapivirine]
normalized SmoIP GFP fluorescence [1]: 111% | normalized SmoIP GFP fluorescence [2]: -4.13%

COc1ccc(CNC(=O)Nc2ncc([N+](=O)[O-])s2)cc1
normalized SmoIP GFP fluorescence [1]: 111% | normalized SmoIP GFP fluorescence [2]: -11%

NC(=O)c1noc([C@H](CCCC2CCCCC2)CC(=O)NO)n1
normalized SmoIP GFP fluorescence [1]: 126% | normalized SmoIP GFP fluorescence [2]: -6.97%

C#CCN[C@@H]1CCc2ccccc21 [rasagiline-mesylate]
normalized SmoIP GFP fluorescence [1]: 120% | normalized SmoIP GFP fluorescence [2]: -13.4%

Cc1cccc(-c2nn3c(c2-c2ccnc4ccc(C(N)=O)cc24)CCC3)n1
normalized SmoIP GFP fluorescence [1]: 110% | normalized SmoIP GFP fluorescence [2]: -15.4%

CO[C@H]1C[C@@H]2CC[C@@H](C)[C@@](O)(O2)C(=O)C(=O)N2CCCC[C@H]2C(=O)O[C@H]([C@H](C)C[C@@H]2CC[C@@H](OC(=O)C(C)(CO)CO)[C@H](OC)C2)CC(=O)[C@H](C)/C=C(\C)[C@@H](O)[C@@H](OC)C(=O)[C@H](C)C[C@H](C)/C=C/C=C/C=C/1C [Temsirolimus]
normalized SmoIP GFP fluorescence [1]: 56.5% | normalized SmoIP GFP fluorescence [2]: -1.56%

CCC[C@H](NC(=O)[C@@H]1[C@H]2CCC[C@H]2CN1C(=O)[C@@H](NC(=O)[C@@H](NC(=O)c1cnccn1)C1CCCCC1)C(C)(C)C)C(=O)C(=O)NC1CC1 [Telaprevir(VX-950)]
normalized SmoIP GFP fluorescence [1]: 120% | normalized SmoIP GFP fluorescence [2]: 1.03%

CC(C)n1nc(-c2cc3cc(O)ccc3[nH]2)c2c(N)ncnc21
normalized SmoIP GFP fluorescence [1]: 117% | normalized SmoIP GFP fluorescence [2]: -12.7%

O=C1CCc2cc(OCCCCc3nnnn3C3CCCCC3)ccc2N1 [Cilostazol]
normalized SmoIP GFP fluorescence [1]: 116% | normalized SmoIP GFP fluorescence [2]: 2.11%

O=C(NOCC1CC1)c1ccc(F)c(F)c1Nc1ccc(I)cc1Cl
normalized SmoIP GFP fluorescence [1]: 112% | normalized SmoIP GFP fluorescence [2]: 10.7%

CCCCOc1ccc(C(=O)Nc2ccc(F)cc2F)cc1
normalized SmoIP GFP fluorescence [1]: 99.9% | normalized SmoIP GFP fluorescence [2]: -2.08%

CC1C(=O)OC2C(O)C34C5CC(C(C)(C)C)C36C(OC(=O)C6O)OC4(C(=O)O5)C12O (stereo not given) [Ginkgolide-B]
normalized SmoIP GFP fluorescence [1]: 85.5% | normalized SmoIP GFP fluorescence [2]: 0.489%

C[C@@H]1C[C@H]2[C@@H]3CCC4=CC(=O)C=C[C@]4(C)[C@@]3(F)[C@@H](O)C[C@]2(C)[C@@]1(O)C(=O)CO [Dexamethasone]
normalized SmoIP GFP fluorescence [1]: 86.8% | normalized SmoIP GFP fluorescence [2]: 5.66%

O=P(O)(O)C(O)(Cn1ccnc1)P(=O)(O)O [Zoledronic-Acid]
normalized SmoIP GFP fluorescence [1]: 98.3% | normalized SmoIP GFP fluorescence [2]: -5.54%

O=C(O)c1ccc(C=C2SC(=S)N(c3cccc(C(F)(F)F)c3)C2=O)cc1 [cftrinh-172]
normalized SmoIP GFP fluorescence [1]: 121% | normalized SmoIP GFP fluorescence [2]: 2.24%

COc1ncc(-c2ccc3nccc(-c4ccnnc4)c3c2)cc1NS(=O)(=O)c1ccc(F)cc1F
normalized SmoIP GFP fluorescence [1]: 57.4% | normalized SmoIP GFP fluorescence [2]: -10.6%
